PubChem BioAssay (EPA / NIEHS)
Inconclusive results are not listed. The source made the active and inactive calls. The calls were made as follows: active = hit-call score of the fitted dose curve at least 0.9, where 1 is the maximum; inconclusive = response in the unintended direction; inactive = score below 0.9. Peptide text beside a SMILES is read from it.

assay: CCTE_Shafer_MEA_acute_LDH: CCTE's Lactate Dehydrogenase Assay for Cytotoxicity in the Neural Acute Assay, Shafer Lab (AID 2284086);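 also: active means LDH release rises above DMSO vehicle level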
Method: CCTE_Shafer_MEA_acute assay is conducted using Axion Biosystems 48 well microelectrode array (MEA) plates and Maestro recording system. Each well of the MEA plate contains a grid of 16 microelectrodes embedded in the culture surface. Electrically active cells, such as neurons, can be cultured over the electrodes, and electrical activity in these cells can be recorded extracellularly. The spontaneous firing of neurons is captured from each electrode on a microsecond timescale providing both temporally and spatially precise data. […] The CCTE_Shafer_MEA_acute assay uses primary cultures of rat cortical neurons. As these cultures mature over time, neural networks develop functional activity and form cohesive networks in which electrical activity can be highly coordinated. Baseline 40-minute recordings are made on days post-plating 13 or 15, followed by a secondary 40-minute recording after chemical exposure.CCTE_Shafer_MEA_acute_LDH is a component of the CCTE_Shafer_MEA_acute assay. It measures the lactate dehydrogenase enzyme activity using spectrophotometry.Data from the assay component CCTE_Shafer_MEA_acute_LDH was analyzed into 1 assay endpoint. This assay endpoint, CCTE_Shafer_MEA_acute_LDH, was analyzed in the positive analysis fitting direction relative to DMSO as the negative control and baseline of activity. Using a type of viability reporter, gain-of-signal activity can be used to understand cell viability.
Immediately following the 40 min recording in the presence of compounds, 50 uL of media was removed from each well and transferred to a sterile 96-well plate. This was used to determine LDH released from cells during compound exposure using a kit from Promega where absorbance was determined in a Molecular Devices VersaMax plate reader at 490 nm.

Structure (SMILES) | outcome
Nc1cccc(N)n1 | inactive
CC1(C)CC(O)CC(C)(C)N1[O] | inactive
CC(C)C(=O)OCCc1ccccc1 | inactive
COC(=O)[C@H](Cc1ccccc1)NC(=O)[C@@H](N)CC(=O)O (H-Asp-Phe-OMe) | inactive
CCCC(C)C(=O)OCC (configuration not stated) | inactive
CC(CCC(=O)O)(c1ccc(O)cc1)c1ccc(O)cc1 | inactive
Nc1nc(N)nc(-c2ccccc2)n1 | inactive
CCCCCCCCCCCC(=O)N(C)CC(=O)O | inactive
Cc1c(C(=O)c2c[nH]n(C)c2=O)ccc(S(C)(=O)=O)c1C1=NOCC1 | inactive
CC/C=C\CCOC(=O)c1ccccc1O | inactive
c1ccc(Nc2cccc3ccccc23)cc1 | inactive
Oc1ccccc1Cc1ccccc1O | inactive
